Test results as given in PubChem BioAssay AID463173 (ICCB-Longwood Screening Facility, Harvard Medical School, 2010).
The campaign covered roughly 52,000 compounds. About 4,300 (8.3%) were called active. The sample as a whole holds a higher share of actives than the screen did. Values without a mark were called inactive. Cut-off read from the data, not from the text of the source: active = survival mostly below about 52% (no sharp cut-off); inactive = mostly above about 56%.

Test system: DeltatarO mutant
Experiment: growth inhibition of S. aureus wild type versus tarO mutant, primary screen, teichoic acid synthesis inhibitors, RN4220, OD600 (AID 463173)
Conditions: OD600, 18 h, active compounds read low, screened at 18.75 µg/mL (by protocol)

Compound	survival
COC(=O)c1c(N)n(-c2ccc(OC)c(Cl)c2)c2nc3ccccc3nc12	93%
CCc1cccc(NC(=O)c2cc3c(s2)-c2ccccc2OC3)c1	83%
Cc1ccc(NC(=O)c2ccccc2Br)c(C(=O)c2ccccc2)c1	26% (active)
COc1ccc(NC(=O)c2oc3ccc(S(=O)(=O)N4CCCCC4)cc3c2C)cc1	87%
COc1cccc(CNC(=O)Cn2c(=O)oc3cc(S(=O)(=O)N4CCCC4)ccc32)c1	122%
N#Cc1ccccc1CSc1nc(N)cc(N)n1	106%
COc1ccc(OC)c(NS(=O)(=O)c2ccc(Br)s2)c1	37% (active)
CCOc1ccc(CNC(=O)CCCn2c(=O)c3cccn3c3cccnc32)cc1	120%
CCn1ccc2c(OCC(=O)NCc3ccccc3)cccc2c1=O	102%
COc1ccc(C(C(=O)Nc2ccc(C(C)C)cc2)N(C)C(=O)Cc2cccs2)cc1 (stereo not given)	127%
CC1CCN(c2nc3ccccc3nc2SCC(=O)Nc2ccccc2C(C)C)CC1	-1% (active)
Oc1c(C(c2ccccc2)N2CCC3(CC2)OCCO3)sc2nc(-c3ccco3)nn12 (stereo not given)	69%
Cc1cc(=O)c2cc(Br)ccc2[nH]1	71%
Cc1ccccc1CSCCNC(=O)CN(c1ccccc1)S(=O)(=O)N(C)C	52%
COc1ccc(CCNC(=O)c2cc(-c3ccc(C)c(C)c3)nc3ccccc23)cc1OC	120%
COc1ccc(CNC(=O)CCC2N=C3c4ccccc4N=C(SCc4ccc(F)cc4)N3C2=O)cc1 (stereo not given)	83%
Cc1ccccc1-c1noc(C(C)NC(=O)c2ccco2)n1 (stereo not given)	79%
CS(=O)(=O)c1ccc(-c2nnc(NC(=O)c3ccc4c(c3)OCCO4)o2)cc1	60%
COc1cc2c(cc1NC(=O)COc1ccc(Br)cc1)oc1ccccc12	72%
CN(C)S(=O)(=O)c1ccc2c(c1)N(CC(=O)N1CCN(c3ccccc3F)CC1)CCS2	119%
CCOc1ccc(-n2c(SCC(=O)NC3CCCCC3)nc3c([nH]c4ccccc43)c2=O)cc1	92%
O=C(NCCc1ccc(Cl)cc1)c1ccc(CS(=O)Cc2cccc(Cl)c2)o1 (stereo not given)	38% (active)

Compound	survival
CCc1ccc(S(=O)(=O)Nc2ccc3oc(C)c(C(=O)OCCOC)c3c2)cc1	32% (active)
CCn1cc(C(=O)NCCc2ccc(C)cc2)c(=O)c2cc(S(=O)(=O)N3CCc4ccccc4C3)ccc21	67%
COc1ccc(-n2nc(C(=O)N3CCCC(C)C3)c3c4ccccc4n(C)c3c2=O)cc1 (stereo not given)	74%
Cc1ccc(-c2cnc(NCc3c(F)cccc3Cl)n2C)cc1	-4% (active)
O=C(Nc1cccc(C(=O)OCc2cc(=O)n3nc(C4CC4)sc3n2)c1)c1ccc(F)cc1	70%
COc1ccc(NC(=O)CSC2=Nc3ccccc3C3=NC(CCC(=O)NCc4cccs4)C(=O)N23)cc1 (stereo not given)	93%
CCc1ccc(CNC(=O)Cn2nc(C)n3c(cc4cc(C)ccc43)c2=O)cc1	83%
COc1ccccc1OCC(=O)N(Cc1cccs1)C1CCS(=O)(=O)C1 (stereo not given)	53%
COc1ccccc1N1CCN(C(c2ccccc2)c2nnc(-c3ccccc3Cl)o2)CC1 (stereo not given)	32% (active)
CCOc1ccccc1NC(=O)c1nnn(CC(=O)Nc2ccc(OC)c(OC)c2)c1N	91%
O=C1CCc2cc(S(=O)(=O)NCc3ccc(Cl)cc3)cc3c2N1CC3	77%
COc1ccc(N2CC(NC(=O)c3ccc(S(=O)(=O)N4CCCC4)cc3)CC2=O)cc1 (stereo not given)	112%
O=C(NC1CCCCC1)C(Cc1ccccc1)N1C(=O)C2C3C=CC(C3)C2C1=O (stereo not given)	92%
Cc1oc(-c2cccc(Cl)c2)nc1CN1CCC(C(=O)NC(C)c2ccccc2)CC1 (stereo not given)	85%
Cc1ccc2[nH]c3c(=O)n(CC(=O)N(C)c4cc(Cl)ccc4C)ncc3c2c1	89%
Cc1c(Cl)cccc1-c1ccc(C(=O)Nc2ccc(F)cc2)o1	1% (active)
CCCC(=O)Oc1c(Sc2ccc(C)cc2)c(C)nn1-c1ccccc1	56%
CC1CN(C(=O)NCc2ccccc2)c2cc(Cl)ccc2O1 (stereo not given)	49%
CCOc1ccc(NC(=O)Cn2ccn3nc(-c4ccc(OC)c(OC)c4)cc3c2=O)cc1	102%
COc1ccc(CNC(=O)CSCc2nc(-c3ccccc3F)oc2C)cc1	67%
COCCCNC(=O)c1cc(-c2ccc(OC)cc2)nc2n[nH]c(-c3ccc(Cl)cc3)c12	73%
O=C1CC(N2CCCC2)C(=O)N1c1ccccc1 (stereo not given)	96%

Compound	survival
O=C(CC1(O)C(=O)N(Cc2ccccc2)c2ccc(Br)cc21)c1ccccc1 (stereo not given)	99%
Cc1cc(Nc2cccc(C(F)(F)F)c2)nc2ccc(NC(=O)c3ccc(N(C)C)cc3)cc12	55%
Fc1ccc(C2=CC(c3ccc(F)cc3)n3c(nc4ccccc43)N2)cc1 (stereo not given)	87%
Cc1ccc(OCc2n[nH]c(=S)n2C2CCCCC2)cc1	99%
O=C(CSc1nc2c([nH]c3ccccc32)c(=O)n1-c1ccc(Cl)cc1)c1ccccc1	94%
CCc1cccc(C)c1Nc1c(-c2cccs2)nc2ncccn12	73%
CCOc1ccc(NC(=O)c2cc(=O)c3ccc(C)c(C)c3o2)cc1	60%
COc1ccc(OC)c(CNC(=O)CN2N=C(c3ccc(Cl)cc3)CCC2=O)c1	96%
CCCC(=O)Nc1nc2c(s1)CC(C(C)(C)C)CC2 (stereo not given)	14% (active)
CC(C)CCNC(=O)C1CCC(Cn2c(=O)c3sccc3n(CC(=O)NC(C)C)c2=O)CC1 (stereo not given)	95%
O=C(Nc1cccc(-c2nc3ccccc3o2)c1)C(F)(F)F	61%
Cc1cc(Br)ccc1NC(=O)CCS(=O)(=O)c1cccc2nonc12	83%
O=C(Nc1cccnc1)c1cccc(C(=O)Nc2cccnc2)c1	79%
Cc1ccc(NC(=O)CSc2nc3ccccc3c3nc(CCn4cncc4C)nn23)c(C)c1	75%
COc1cc(/C=C(\C#N)C(=O)NCC2CCCO2)ccc1O (stereo not given)	83%
CCOc1ccc(CC(=O)Nc2c(C(=O)c3ccc(F)cc3)oc3ccccc23)cc1OCC	42% (active)
COc1ccc(NC(=O)Cn2c(=O)n(C(C)C)c(=O)c3oc4ccccc4c32)cc1Cl	42% (active)
CCn1cc(C(=O)NC(C)c2ccccc2)c(=O)c2cc(S(=O)(=O)N3CCc4ccccc4C3)ccc21 (stereo not given)	80%
Cc1ccc(-c2cn3c(n2)sc2cc(C(=O)NCc4cccs4)ccc23)c(C)c1	41% (active)
Cc1sc2ncn(CC(=O)N3CCN(c4ccc(F)cc4)CC3)c(=O)c2c1S(=O)(=O)N1CCC(C)CC1	75%
CCOc1ccc(-c2cnc(NCc3ccc(C(F)(F)F)cc3)n2C)cc1	-3% (active)
COc1ccc(C)cc1NC(=O)C(Cc1ccccc1)NS(=O)(=O)c1cccs1 (stereo not given)	84%

Compound	survival
Nc1nonc1-c1nc2ccccc2n1Cc1cccc(Cl)c1	80%
CCOc1ccccc1NC(=O)c1ccc(F)c(S(=O)(=O)N2CCN(c3ccc(F)cc3)CC2)c1	76%
CCCCCn1c(-c2cccc(C)c2)nc2ccccc21	-2% (active)
Cc1ccc(-c2nc3ncccc3o2)cc1NC(=O)COc1ccc(C(C)C)cc1	6% (active)
CCN(CC)C(=O)c1sc(NC(C)=O)c(C(=O)OC)c1C	99%
Cc1ccc(CSc2oc(-c3ccco3)nc2S(=O)(=O)c2ccc(Br)cc2)cc1	56%
COC(=O)CN1C(=O)CSc2ccc(S(=O)(=O)Nc3ccccc3)cc21	91%
O=C(Nc1cc2c(cc1C(=O)c1ccccc1)OCCO2)c1ccc(Br)cc1	82%
Cc1cccc(-c2cc(-c3ccccc3)nc(SCC(=O)Nc3ccccc3)c2C#N)c1	67%
COc1ccccc1CNC(=O)C(=O)NCC(c1cccs1)S(=O)(=O)c1ccc(F)cc1 (stereo not given)	80%
CCc1ccccc1Nc1cc(C(=O)NCc2ccc(C)cc2)c2ccccc2n1	69%
CCOc1ccc(-c2cc(C(=O)N3CCN(S(=O)(=O)c4cc(Cl)ccc4OC)CC3)[nH]n2)cc1	73%
Cc1ccc(S(=O)(=O)c2nnn3c2nc(NC2CCCCCC2)c2sccc23)cc1C	-4% (active)
CCOc1ccccc1NC(=O)CSc1ncc(S(=O)(=O)c2ccc(C)c(C)c2)c(N)n1	99%
O=C(O)c1ccc(NC(=O)c2cn(-c3ccccc3)nc2-c2ccc(Br)cc2)cc1	24% (active)
Cc1ccc2c(c1)-c1c(c(C(=O)NCCc3ccccc3)nn1C)CS2	37% (active)
COc1ccc(NC(=O)Cn2nnc(C(=O)Nc3ccc(C)c(F)c3)c2N)cc1Cl	118%
Cc1ccc(S(=O)(=O)N(CC(=O)NCCSc2ccc(Cl)cc2)c2cccc(Cl)c2)cc1	112%
Cc1oc(C(=O)O)cc1CSC(C)C(=O)O (stereo not given)	88%
